From PubChem
NPC1 prom act – qHTS Assay for NPC1 Promoter Activators | Huh7 NPC1 promoter luciferase reporter, 24 h | 320,000 tested, 2.4% active | AID 485313, 2010 | Potency, µM (highest dose often 9.22 µM), for the others: top-dose activation, actives largely listed as activators; further: % of control where 0% means no effect; nearly all actives have a fitted effect of over 60% in size
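Readout is luciferase luminescence, reflecting NPC1 promoter activation in stably transfected Huh7 cells after 24 h compound exposure at 37 °C in reduced-serum medium with 10% FBS.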
KinaseGlo FLuc – Counterscreen for Luciferase (Kinase-Glo TM) Inhibition. 200,000 tested, 0.28% active. Kinase-Glo luciferase, ATP luminescence, 8 min. AID 1379, 2008. Potency, µM (doses to about 38.3 µM), for inactives: at the top dose activity change, negative = inhibition, usual class: inhibitors; further: on the % scale 0 is the no-effect control and ±100 the full control effect; nearly all actives have a fitted effect of over 60% in size
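Compounds were added to a substrate mix at pH 7.2 (50 mM imidazole, 10 uM ATP, within the enzyme's linear range), followed by Kinase-Glo detection reagent; luminescence was measured after 8 minutes at ambient temperature.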
Rab9 promoter act – qHTS Assay for Rab9 Promoter Activators | Huh7 Rab9 promoter-luciferase reporter, luminescence, 24 h | Potency, µM (doses to about 9.22 µM), without a hit: at the highest dose activation, negative = inhibition, most hits filed as activators | 320,000 tested, 2.8% active | AID 485297, 2010; further: % of control where 0% means no effect; nearly all actives have a fitted effect of over 60% in size
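Huh7 cells stably carrying a Rab9 promoter-luciferase reporter, 1500 cells per well in OP-MEM I with 10% FBS, treated with compound 24 hours at 37C. Luciferase activity read by luminescence after 10 minutes with Amplite reagent.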
SMN2 splice enh – qHTS Assay for Enhancers of SMN2 Splice Variant Expression. Potency, µM (titrated, usually from 46.1 µM), without a hit: at the highest dose activity change, positive = activation, hits mostly activators. 210,000 tested, 2.8% active. HEK293 SMN2-luciferase splicing reporter, luminescence, 30-36 h; further: % of control where 0% means no effect; nearly all actives have a fitted effect of over 55% in size
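HEK293 cells carry an SMN2 […]–luciferase reporter in which exon 7 inclusion puts luciferase in frame. Cells were plated 10-12 h before compound addition, then incubated 30-36 h at 37C. ONE-Glo luminescence was read; sodium butyrate at 4.5 mM final served as control.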
FLuc modulator – qHTS profiling assay for firefly luciferase inhibitor/activator using purifed enzyme and Km concentrations of substrates (counterscreen for miR-21 project); Luciferin 4-monooxygenase (Photinus pyralis), P08659; purified FLuc, Km substrates, luminescence inhibition; Potency, µM (highest dose often 57.5 µM), for inactives: top-dose activity change, negative = inhibition, hits mostly inhibitors; 360,000 tested, 6.9% active;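 further: plate controls were vehicle for no effect and reference inhibitor for full effect; nearly all actives have a fitted effect of over 55% in size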
Target sequence (P08659 whole entry, looked up): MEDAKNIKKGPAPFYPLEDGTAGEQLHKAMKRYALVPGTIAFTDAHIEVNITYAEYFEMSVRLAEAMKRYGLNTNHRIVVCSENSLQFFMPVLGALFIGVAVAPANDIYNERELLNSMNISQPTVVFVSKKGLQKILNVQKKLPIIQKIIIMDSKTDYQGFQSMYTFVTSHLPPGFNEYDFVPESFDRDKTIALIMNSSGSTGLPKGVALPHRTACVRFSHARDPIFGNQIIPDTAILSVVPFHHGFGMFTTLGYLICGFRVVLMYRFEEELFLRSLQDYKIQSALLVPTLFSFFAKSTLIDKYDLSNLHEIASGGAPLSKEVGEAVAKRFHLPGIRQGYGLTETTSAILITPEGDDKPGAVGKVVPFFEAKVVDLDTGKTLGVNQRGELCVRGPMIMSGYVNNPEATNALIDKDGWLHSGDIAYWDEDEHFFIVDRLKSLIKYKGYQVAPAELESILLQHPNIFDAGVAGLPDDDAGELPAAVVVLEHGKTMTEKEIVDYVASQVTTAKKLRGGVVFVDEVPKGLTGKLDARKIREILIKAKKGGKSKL
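Purified P. pyralis luciferase (10nM final) with 10uM D-luciferin and 10uM ATP (Km levels) in 50mM Tris acetate pH 7.5, 10mM Mg acetate, 0.01% Tween-20, 0.05% BSA; qHTS 6-point titration, ~60 µM downward; luminescence read.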
ELG1 genotoxic – qHTS screen for small molecules that induce genotoxicity in human embryonic kidney (HEK293T) cells expressing luciferase-tagged ELG1; HEK293T ELG1-luciferase reporter, luminescence, 16 h; Potency, µM (highest dose often 46 µM), for the others: top-dose activity change, positive = activation, actives largely listed as activators; 330,000 tested, 1.3% active; further: % of control where 0% means no effect; nearly all actives have a fitted effect of over 60% in size
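ELG1-luciferase HEK293T cells, 2,000/well; compound pinned in; 16 hr, 37 °C, 5% CO2; ONE-Glo, 30 min RT; luminescence on CCD imager.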
An asterisk follows results filed as active; ? = inconclusive; . = no result shown; [ ] = remark or other dose. Most compounds without a hit are left out; they make up all but 7.5% or so of the library. The call rests on the fitted dose curve; in most records, active means well fitted curve in the direction sought with a large enough effect; inconclusive means small, poorly fitted or top-dose-only effect, or another doubt; inactive means no such curve, though single readings can be large; an effect the other way counts as inactive or inconclusive. Potency means the concentration at half of the fitted maximal effect.

SMILES	NPC1 prom act	KinaseGlo FLuc	Rab9 promoter act	SMN2 splice enh	FLuc modulator	ELG1 genotoxic
CCCC(=O)Nc1cc(-c2nc3cccnc3s2)ccc1C	.	.	.	.	9.53µM*	.
Cc1ccc(-c2nc3[nH]c(=O)cc(NC(=O)c4cccs4)n3n2)cc1	-16.6%	.	-6.3%	.	13.5µM*	-0.9%
COc1cc(Cl)c(C)cc1NC(=O)NC1COc2ccccc2C1 (stereo not given)	.	.	.	.	-16.5%	.
CC(C)c1ccc(NC(=S)N2CCCC2)cc1	2.51µM*	.	2.24µM*	.	23.9µM*	?
NCCn1oc(=O)[nH]c1=O	.	.	.	-2.0%	.	.
CCOC(=O)CN1C(=O)S/C(=C/c2ccc3c(c2)n(C)c(=O)n3C)C1=O	0.0%	0.6%	-4.8%	15.8µM*	?	20.6µM*
Clc1cccc(-c2nc3ccccn3c2Nc2ccc3c(c2)OCCO3)c1	.	.	.	-18.5%	?	.
CSc1ccc(C(=O)/C=C/c2ccc(N)cc2)cc1	?	-24.7%	3.16µM*	14.1µM*	0.757µM*	13µM*
O=C1CCc2cc(NS(=O)(=O)c3ccc(F)cc3)cc3c2N1CC3	-3.0%	.	-1.2%	.	2.0%	?
CC(C)Oc1ccc(CNC(=O)c2ccc3nc(SCc4ccc(F)cc4)n(C)c3c2)cc1	.	.	.	8.4%	-7.8%	.
Cc1ccc(-c2nnc(NC(=O)c3c(F)cccc3Cl)s2)cc1	12.4%	.	9.8%	.	-11.3%	7.1%
CCOC(=O)N1CCc2c(sc(NCc3ccc(OC)c(OC)c3OC)c2C(=O)Nc2ccc(OC)cc2OC)C1	.	.	.	.	15.1µM*	.
CCN(CC)c1ccc(/C=N/OCC(=O)Nc2cccc(C)c2)cc1	2.4%	-1.9%	1.6%	-6.4%	12µM*	-0.5%
Cc1ccc(-n2ncc3c(NCc4ccco4)ncnc32)cc1C	2.82µM*	-2.6%	3.55µM*	15.8µM*	13.5µM*	?
CC(C)OCCCNC(=O)CN1C(=O)c2cccnc2Sc2ccccc21	.	.	.	.	2.7%	.
O=C(CN(Cc1ccccc1F)C(=O)Cn1nnc(-c2cccs2)n1)NC1CCCCC1	-0.7%	-0.1%	-1.2%	-12.4%	0.9%	4.8%
O=C(Nc1nnc(-c2ccccc2Cl)o1)c1ccco1	20.0%	-8.4%	-4.4%	?	6.01µM*	?
CCN(CC)c1ccc(/C=C/c2nc3ccccc3s2)cc1	?	-11.6%	3.7%	-89.7%	0.601µM*	0.461µM*
Cn1c(CNc2ccc(Br)cc2)nc2ccccc21	1.58µM*	.	2.82µM*	.	2.69µM*	?
N=c1oc2cc(O)ccc2cc1C(=O)Nc1nc2ccccc2s1	3.98µM*	-4.1%	3.16µM*	0.1%	0.19µM*	6.51µM*
O=C1NC2(CCCCCC2)C(=O)N1Cc1ccccc1Cl	3.4%	.	-11.6%	.	2.9%	-0.3%
CCC(=O)N/N=C(\C)CC(=O)Nc1ccccc1-c1ccccc1	-1.1%	2.1%	1.8%	-13.1%	-13.6%	-5.1%
CC(C)(C)Nc1ncnc2c1cnn2-c1ccccc1	0.355µM*	-0.6%	0.398µM*	2µM*	1.51µM*	1.03µM*
Cc1noc(C)c1C(=O)OCC(=O)c1ccc[nH]1	1.1%	-4.6%	-10.7%	-7.7%	2.4%	-4.8%
COc1cc2[nH]c(C(=O)Nc3ccc4c(c3)OCCO4)cc2c(OC)c1OC	16.9%	.	14.2%	.	8.49µM*	?
SMILES	NPC1 prom act	KinaseGlo FLuc	Rab9 promoter act	SMN2 splice enh	FLuc modulator	ELG1 genotoxic
CC(C)Cn1c(SC(C)C(=O)Nc2ccc(N3CCOCC3)cc2)nc2ccccc21 (stereo not given)	-2.8%	1.1%	-1.8%	-6.2%	?	2.3%
COc1ccc(S(=O)(=O)Nc2cc3c(cc2NCc2ccccc2)n(C)c(=O)n3C)cc1	.	.	.	10µM*	23.9µM*	.
Cc1cnc(NC(=O)COc2cccc3c2OC(C)(C)C3)s1	-2.5%	0.5%	-0.5%	20µM*	-4.2%	-3.4%
c1ccc(-c2nnc(-c3ccccc3)o2)cc1	1.58µM*	-21.7%	1.41µM*	12.6µM*	5.36µM*	?
COc1ccccc1CNc1ccc(-c2nc(C(C)C)no2)cc1[N+](=O)[O-]	.	.	.	.	12µM*	.
O=C1c2ccccc2C(=O)N1c1cccc(-c2csc(Nc3ccc4c(c3)OCO4)n2)c1	18.1%	2.8%	28.8%	?	2.13µM*	16.4%
CCN(CC)C(=N)/C(C#N)=N/Nc1ccc(C)cc1	2µM*	.	2µM*	.	9.53µM*	?
COc1ccc(C(CNC(=O)C2COc3ccccc3O2)N2CCCC2)cc1 (stereo not given)	-0.6%	.	-4.7%	.	9.1%	-0.4%
CCC(=O)N1CCc2cc(Br)cc(S(=O)(=O)N3CCN(c4ccc(C)cc4)C(C)C3)c21 (stereo not given)	.	.	.	8.5%	2.7%	.
CCc1noc(C)c1C(=O)NNC(=O)c1ccc(N(CC)CC)cc1	-2.9%	.	-4.8%	.	?	0.1%
CCc1nc(SCC(=O)c2cccs2)c2oc3ccccc3c2n1	0.1%	-3.5%	18.2%	-25.5%	10.7µM*	-4.4%
CCOC(=O)N1CCc2c(sc(NCc3sccc3C)c2C(=O)Nc2cc(Cl)ccc2OC)C1	.	.	.	.	-3.3%	.
CCOc1ccc(C(C)NC(=O)c2ccc3c(c2)NC(=O)C(C)S3)cc1OCC (stereo not given)	-0.5%	.	1.1%	.	1.7%	0.2%
Cc1cccn2cc(-c3c[nH]c4ccccc34)nc12	?	1.7%	?	12.6µM*	19µM*	?
CC(C)(C)c1ccc(-c2nc(C#N)c(NCc3ccncc3)o2)cc1	16.1%	.	?	.	6.01µM*	?
CSc1ccc(/C=C/C(=O)c2ccc(NC(=O)C(C)C)cc2)cc1	-2.3%	-2.2%	-9.6%	-14.3%	9.53µM*	-2.5%
O=C(NCC(c1ccco1)N1CCCC1)c1cc(S(=O)(=O)N2CCOCC2)ccc1Cl (stereo not given)	0.1%	.	2.4%	.	7.3%	-0.1%
Cc1cc(C(=O)N/N=C/c2cccc([N+](=O)[O-])c2)c(C)o1	18.1%	-15.9%	27.0%	-6.9%	?	11.6%
O=C(NCc1nc2ccccc2[nH]1)C1=C[C@H](c2ccc3c(c2)OCO3)C[C@H](OCc2ccc(CO)cc2)O1	5.5%	.	-1.5%	.	-17.1%	-6.5%
Clc1ccccc1-c1csc(Nc2cccnc2)n1	2.82µM*	.	?	.	?	8.2%
Cc1cccc(NC(=O)/C(C#N)=C/c2cccc([N+](=O)[O-])c2)n1	-0.2%	.	-3.1%	.	?	-0.8%
c1ccc(-n2ncc3c(NCCN4CCOCC4)ncnc32)cc1	?	-8.3%	10.8%	.	?	13µM*
Cc1cc([N+](=O)[O-])ccc1NC(=O)c1csc(C)c1C	1.41µM*	.	2µM*	.	3.79µM*	4.11µM*
c1ccc2sc(Nc3nc4cc5c(cc4s3)OCO5)nc2c1	3.16µM*	-4.1%	1µM*	3.16µM*	2.39µM*	5.17µM*
